From PubChem
A selection: hits, their analogues and other compounds. The true share with any hit is near 2.4%.
D2 PAM-1 = positive allosteric modulators of human D2 dopamine receptor. P14416. DiscoveRx D2 beta-arrestin cells, luminescence, 90 min; 100% = 57 uM dopamine signal. potentiation, % (no concentration beside the values). 0.23% of 360,000 active. AID 624464; in the data active = potentiation above about 50%
Target sequence (P14416 whole entry, looked up): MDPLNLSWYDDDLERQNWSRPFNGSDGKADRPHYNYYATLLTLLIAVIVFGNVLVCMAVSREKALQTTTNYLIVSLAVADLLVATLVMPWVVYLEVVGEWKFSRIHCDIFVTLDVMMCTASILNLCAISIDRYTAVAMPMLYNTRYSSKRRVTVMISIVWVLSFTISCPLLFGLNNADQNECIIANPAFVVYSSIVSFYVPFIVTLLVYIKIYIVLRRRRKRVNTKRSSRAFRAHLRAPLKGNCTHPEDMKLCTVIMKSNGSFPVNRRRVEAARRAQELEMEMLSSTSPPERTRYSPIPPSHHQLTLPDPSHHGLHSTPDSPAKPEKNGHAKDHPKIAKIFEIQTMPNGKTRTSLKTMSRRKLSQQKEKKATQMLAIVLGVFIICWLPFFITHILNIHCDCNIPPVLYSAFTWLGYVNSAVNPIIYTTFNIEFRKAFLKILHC
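PathHunter D2 cells, attached overnight at 37 deg C, received compound in DMSO plus dopamine at EC20 (50 nM final) for 90 min at 37 deg C. Beta-arrestin recruitment was read as luminescence after 1 h with detection reagent at ambient temperature.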
D2 ag-1 = human D2 receptor agonism in beta-arrestin assay. activation, % (concentration not given with the values). DiscoveRx PathHunter D2 beta-arrestin, luminescence, 90 min; 100% = 57 uM dopamine signal. 0.084% of 360,000 active. P14416. AID 624465; in the data active = activation above about 40%
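DiscoveRx PathHunter D2 beta-arrestin cells (2,100/well) attached overnight, then compound-stimulated 90 min at 37 C in HBSS/10 mM HEPES/0.1% Tween-20 buffer; beta-galactosidase complementation read by luminescence after 1 h at ambient temperature. Dopamine 57 uM final (EC100) as control.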
D2 ag-2 = agonists of human D2 dopamine receptor; HEK293 T-REx D2 cells, calcium flux agonist mode; P14416; 0.53% of 340,000 active; activation, % at 2 µM;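 active = activation over 3 SD above normal in the single-dose calcium agonist read, cut at about 30% in these data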; note: 0% is about no effect
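Tetracycline-induced HEK293 T-REx cells with force-coupled D2 receptor, plated overnight at 30 C, loaded with no-wash calcium dye. After a 10 s baseline, compound was pin-added and calcium flux read kinetically for 180 s; calcium rises flagged agonists.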
D2 antagonist = D2 dopamine receptor (human) antagonism; P14416; HEK293 TREx D2 cells, calcium flux, dopamine EC80; inhibition, % at 10 µM; 2% of 340,000 active; AID 485344; in the data active = inhibition above about 30%; inactive = below that, where a call was filed; note: 0% is about no effect
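HEK293 T-REx D2 cells, tet-induced, calcium dye no-wash. Cpd pintool add, 180 s kinetic, then EC80 DA, 180 s kinetic. Ca flux read.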
D2 PAM-2 = positively modulates the human D2 dopamine receptor allosterically. P14416. HEK293 T-REx D2, calcium flux, EC20 dopamine potentiation. potentiation, % at 10 µM. 0.34% of 340,000 active. AID 485347;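 active = potentiation over 3 SD above the plate norm, cut at about 30% in these data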; note: 0% is about no effect
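Cells plated with tetracycline inducer and held overnight at 30 C; calcium dye loaded 30–90 min at room temperature; baseline taken, compound added and read 180 s; EC20 dopamine then added and read 180 s.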
* marks the source's active call; other numbers are inactive results; ? = inconclusive; . = no result shown.

SMILES | D2 PAM-1 | D2 ag-1 | D2 ag-2 | D2 antagonist | D2 PAM-2
CCOC1OC(=O)C(Cl)=C1Nc1ccc(C)cc1 (stereo unspecified) | -7 | -2 | -1 | 3 | -1
O=C1c2cccc([N+](=O)[O-])c2C(=O)N1CCO | -1 | -1 | 1 | 6 | 40*
CN(C)S(=O)(=O)c1ccc(NC(=O)CN2CCC(Cc3ccccc3)CC2)cc1 | -3 | -2 | 2 | -1 | -6
CCc1ccc(-n2nc(C)c3c(C(=O)Nc4cc(OC)cc(OC)c4)cc(C)nc32)cc1 | . | . | 0 | . | -7
Brc1ccc(Oc2nnnn2-c2ccccc2)cc1 | -7 | -30 | -3 | 45* | -8
CCCCC1=CC2=CC(=O)C(C)(OC(=O)CC)C(=O)C2=CN1Cc1ccc(OC)cc1 (stereo unspecified) | -1 | 3 | 0 | 31* | 9
CCOc1ccc(CCNC(=O)c2nn(C)c3c2CSc2ccccc2-3)cc1 | . | . | 0 | . | 0
COc1ccc(-c2[nH]ncc2CN2CCC(O)(c3ccc(Cl)cc3)CC2)cc1 | -12 | 2 | -1 | 18 | -22
Cc1cccc(NC2=C/C(=N/S(=O)(=O)c3cccs3)c3ccccc3C2=O)c1 | 96* | ? | -1 | -10 | 6
N#Cc1ccccc1COC(=O)c1ccc2c(c1)OCCO2 | -21 | 4 | 0 | 31* | -4
CCN(c1cccc(C(F)(F)F)c1)S(=O)(=O)c1ccc2c(c1)CCN2C(C)=O | -26 | -1 | 0 | 31* | -9
CCCOC(=O)Nc1cccc(C(C)=O)c1 | -7 | 0 | 0 | 35* | 10
CCc1cccc(NC(=O)C2CCN(S(=O)(=O)c3ccc4c(c3)NC(=O)CO4)CC2)c1 | -10 | 5 | 0 | 30* | -25
Cc1csc2nc(-c3ccc(NS(=O)(=O)c4cc(F)ccc4F)cc3)cn12 | . | . | 1 | . | 9
CC1=CC(c2ccccc2)n2nc(NS(=O)(=O)c3ccc(C)cc3)nc2N1 (stereo unspecified) | -5 | 0 | -1 | 121* | -3
COc1ccc(C(=O)Nc2ccc3nc(SCC(=O)N(C)c4ccccc4)sc3c2)cc1 | . | . | . | . | 4
CCN1/C(=C/C=C/c2oc3ccc(-c4ccccc4)cc3[n+]2CC)Oc2ccc(-c3ccccc3)cc21 | -24 | -6 | 149* | 76* | -26
CC(=O)Nc1nonc1-c1nnc(SCC(=O)Nc2cc(C)ccc2C)n1-c1ccccc1 | . | . | 0 | . | -18
O=C(c1cc([N+](=O)[O-])ccc1Cl)N1CCN(Cc2ccc3c(c2)OCO3)CC1 | 1 | 0 | 1 | 44* | 5
COc1ccc(N2CCN(c3ccc4nnc(CCC(=O)Nc5ccc(C)cc5)n4n3)CC2)cc1 | -8 | -5 | 0 | 34* | 8
COc1ccccc1N1CCN(CCCC(=O)c2ccc(F)cc2)CC1 | -35 | -3 | -1 | 70* | -24
COc1ccc(C(=O)c2cn(Cc3ccccc3F)c3cc4c(cc3c2=O)OCCO4)cc1OC | . | . | -1 | . | -9
CCOc1cc(CNc2ncnc3nc[nH]c23)ccc1OC | -2 | -4 | -1 | 38* | -12
CN(CC/C=C1/c2ccccc2CSc2ccccc21)CCCO | -40 | -2 | 2 | 13 | -19
COCCCN1CCN(C2Cc3ccccc3Sc3ccc(Cl)cc32)CC1 (stereo unspecified) | -42 | -3 | 1 | 107* | -28
SMILES | D2 PAM-1 | D2 ag-1 | D2 ag-2 | D2 antagonist | D2 PAM-2
O=C(CC1C(=O)N(c2ccccc2)C(=O)N1Cc1ccc(F)cc1)Nc1cccc(F)c1 (stereo unspecified) | . | . | 0 | . | -8
CCCCN1C(=O)C(O)(CC(=O)c2ccccc2OC)c2ccccc21 (stereo unspecified) | -3 | -3 | 0 | 33* | -11
Cc1cc(C(=O)CN2C(=O)C(=O)N(C3CCCC3)C2=O)c(C)n1CCc1ccccc1 | 10 | 0 | 8 | -13 | 20
O=C1C=C(c2cc3ccccc3s2)C[C@@H](c2ccc(Cl)cc2)C1 | -4 | -4 | . | . | .
CC12CCC(=O)N1C(C(=O)N1CCN(c3cccc(Cl)c3)CC1)CS2 (stereo unspecified) | 6 | 11 | 1 | 71* | -19
Cc1cc(/C(N)=N/OC(=O)c2cccc(Cl)c2)no1 | 13 | 5 | 0 | 50* | -1
[N-]=C=C1C(=S)NC(=O)[C@H]([n+]2ccccc2)[C@H]1c1ccc(Cl)cc1 | -5 | 5 | 1 | -9 | 6
CN1C(C(=O)NCCc2cccs2)CC2Cn3c(nc4cc(Cl)c(Cl)cc43)C21 (stereo unspecified) | -17 | 3 | 1 | 48* | 0
CC(=O)Nc1ccc(NC(=O)CC(C)n2ccc(C)n2)cc1 (stereo unspecified) | . | . | -1 | . | 17
CCN(CC)CCN(Cc1cc2cc3c(cc2[nH]c1=O)OCCO3)C(=S)NCC1CCCO1 (stereo unspecified) | -5 | -2 | 2 | -14 | -6
CCOC(=O)c1ccc(NS(=O)(=O)c2c(C)[nH]c(C)c2C(=O)N2CCCCC2)cc1 | 7 | -2 | 1 | 69* | -6
COc1cc(Cl)c(C)cc1NC(=O)COC(=O)C1=COCCO1 | -6 | -5 | -1 | 32* | -9
O=C(CN1C(=O)C2C3C=CC(C3)C2C1=O)N1CC(=O)N(CCc2ccccc2)C(=O)C1 (stereo unspecified) | 21 | 0 | 0 | -6 | 10
Cc1cc(NC(=O)CCSc2nc(-c3ccco3)cc(C(F)(F)F)n2)no1 | 0 | -3 | -1 | -15 | 1
COc1ccc(N2CCN(C(=O)Nc3cn(CC(C)C)c(=O)c4ccccc34)CC2)cc1 | . | . | 0 | . | -9
Cn1cc(CN2CCC(O)CC2)c(-c2ccc(Oc3ccccc3)cc2)n1 | -12 | -7 | 1 | 10 | -14
CCOc1ccc(NC(=O)c2c(NC(=O)c3ccccc3Br)sc3c2CCC(C)C3)cc1 (stereo unspecified) | . | . | -1 | . | 1
Brc1cccc(CN2CCCCCC2)c1 | -4 | -3 | -1 | -2 | -12
CCOC(=O)N1CCC(NC(=O)c2cnn(-c3ccc(OC)cc3)c2C2CCN(C(=O)OC(C)(C)C)CC2)CC1 | . | . | 0 | . | 5
O=C1CC(=O)Nc2cc(S(=O)(=O)Nc3cccc(C(F)(F)F)c3)ccc2N1 | 8 | 2 | 0 | 30* | 1
COC(=O)c1ccc(NC(=O)CSc2ncc3c(n2)-c2cc(Cl)ccc2N(Cc2ccccc2)S3(=O)=O)cc1 | . | . | 1 | . | -2
C=CCNCCOc1c(C)cc(C)cc1Cl | -29 | -1 | 0 | 32* | -22
CCc1ccc(-n2c(SCc3ccccc3C)nc3[nH]ncc3c2=O)cc1 | . | . | 1 | . | -11
CCN(CCNc1ccc(Cl)cc1[N+](=O)[O-])C(=O)c1cc([N+](=O)[O-])c(N(C)C)cc1OC | -21 | -5 | 0 | 34* | -8
CC(=O)C1=C(C)NC(C)=C(C(C)=O)C1c1cccs1 | 6 | -4 | 0 | -10 | 7
Cc1cc(C)c(C#N)c(N2CCN(Cc3ccc4c(c3)OCO4)CC2)n1 | -37 | -6 | 0 | 98* | -20
COc1ccc(C(C)(C)C)cc1NC(=O)COC(=O)CSCc1c(C)noc1C | -28 | -4 | -1 | 36* | 0
